The full list was thinned out, with hits kept by preference.
PD-1 reversal: reversal of PD-1 mediated T-cell inhibition; activation, % (concentration not given with the values); AID 2316; primary human CD4 T cells, PD-L1 beads, CellTiter-Glo 96 h; 29,000 tested, under 10 active; call rule not given here;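 also: 0% = median vehicle wells and 100% = positive control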
STK33 inh: inhibitors of human STK33 kinase; inhibition, % at 12.5 µM; 0.44% of 27,000 active; ADP-Glo luminescence, MBP substrate; Q9BYT3; AID 2322; in the data active = inhibition above about 20%; inconclusive = no clear call, values can overlap the other calls
Target sequence (Q9BYT3 whole entry, looked up): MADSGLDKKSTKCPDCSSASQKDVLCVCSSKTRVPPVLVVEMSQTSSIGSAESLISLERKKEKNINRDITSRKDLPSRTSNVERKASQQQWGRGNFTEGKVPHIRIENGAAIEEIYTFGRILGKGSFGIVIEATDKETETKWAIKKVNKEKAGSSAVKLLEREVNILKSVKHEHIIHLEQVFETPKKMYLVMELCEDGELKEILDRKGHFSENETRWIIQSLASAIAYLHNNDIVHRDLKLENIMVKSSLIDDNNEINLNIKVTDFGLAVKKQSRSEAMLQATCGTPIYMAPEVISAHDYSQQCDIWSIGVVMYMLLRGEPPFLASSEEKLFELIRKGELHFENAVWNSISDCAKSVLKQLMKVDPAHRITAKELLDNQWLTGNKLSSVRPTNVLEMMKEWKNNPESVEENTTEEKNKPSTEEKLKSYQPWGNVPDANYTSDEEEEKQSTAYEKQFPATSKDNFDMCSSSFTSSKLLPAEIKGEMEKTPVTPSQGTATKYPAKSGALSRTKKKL
NOMO-1 viab: STK33 inhibitor candidate reducing NOMO-1 cell viability. NOMO-1 AML viability, CellTiter-Glo luminescence, 72 h. inhibition, % (no concentration beside the values). 7.5% of 37,000 active; in the data active = inhibition above about 80%; inconclusive = no clear call, values can overlap the other calls
* = called active by the depositor; ? = inconclusive; . = no result shown.

SMILES | PD-1 reversal | STK33 inh | NOMO-1 viab
COc1ccc(C(=O)CSc2nc3cc(C)c(C)cc3[nH]2)cc1OC | . | 2 | -9
C[C@H]1CN([C@@H](C)CO)C(=O)c2cccc(NC(=O)c3nc4ccccc4s3)c2O[C@H]1CN(C)Cc1ccc(C(F)(F)F)cc1 | -3 | . | 50
COc1cc2c(cc1NC(=S)NCc1ccco1)oc1ccccc12 | -10 | -1 | 93*
C=CCN1C(=O)NC(C)(C)C1=O | 6 | -1 | 10
CC(C)C[C@@H](NC(=O)OCC1c2ccccc2-c2ccccc21)C(=O)O | . | 1 | -5
C[C@@H]1CCCCO[C@H](CN(C)S(=O)(=O)c2ccc(F)cc2)[C@@H](C)CN([C@H](C)CO)C(=O)c2cc(NC(=O)Nc3ccc(C(F)(F)F)cc3)ccc2O1 | -5 | -1 | 98*
C[C@@H]1CN([C@H](C)CO)C(=O)c2cc(NC(=O)Cc3cn(C)c4ccccc34)ccc2O[C@@H]1CN(C)Cc1ccc(Cl)c(Cl)c1 | -3 | . | 112*
Cc1ccc(C(C)C)cc1OCC(O)Cn1c(C)nc2ccccc21 (centres undefined) | -8 | 0 | 105*
COC(=O)c1cccc(OC(C)C(=O)O)c1 (centres undefined) | 0 | -6 | 14
COc1ccc2c(c1)nnc1n[nH]c(=O)n12 | -1 | . | 16
C[C@@H]1CN([C@@H](C)CO)C(=O)Cc2cc(NS(=O)(=O)c3cccs3)ccc2O[C@@H]1CN(C)Cc1ccc(C(=O)O)cc1 | 3 | -2 | -10
COc1ccc(CCNc2ncnc3scc(-c4cccs4)c23)cc1OC | -6 | 3 | ?
CC(=O)Nc1ccc(OCC(=O)Nc2ccc(Cl)c(Cl)c2)cc1 | 1 | 4 | -5
CCC(C)c1ccc(NC(=O)c2ccc(N(CC)CC)cc2)cc1 (centres undefined) | 1 | . | 120*
C[C@@H]1CN([C@H](C)CO)C(=O)c2cc(NC(=O)Nc3ccc(F)cc3)ccc2O[C@@H]1CN(C)C(=O)Nc1ccc(C(F)(F)F)cc1 | -2 | . | 48
COc1ccc(C(=O)NCCn2cc(SC(C)c3ccccc3)c3ccccc32)cc1 (centres undefined) | -1 | . | 129*
C=C1CC[C@H]2C(=C)CC[C@@]3(O)C(=C)C(=O)O[C@@H]3[C@@H]12 | -16 | -1 | 110*
C[C@H]1CN([C@@H](C)CO)C(=O)Cc2cc(NC(=O)CCC(F)(F)F)ccc2O[C@@H]1CN(C)Cc1ccc(-c2ccccc2)cc1 | . | 4 | 97*
CCOC(=O)c1c(CN2CCCCC2)n(-c2ccccc2)c2cc(Br)c(OC)cc12 | -1 | . | 40
C[C@H](CO)N1C[C@H](C)[C@H](CN(C)C(=O)Nc2ccccc2)Oc2c(NC(=O)CCCCCC(=O)Nc3ccccc3N)cccc2C1=O | 1 | . | 5
C[C@H]1CN([C@@H](C)CO)C(=O)Cc2cc(NC(=O)Nc3ccc(C(F)(F)F)cc3)ccc2O[C@@H]1CN(C)Cc1ccc(Oc2ccccc2)cc1 | . | 0 | 43
COc1cc(-c2c(C)cc(O)cc2O[C@@H]2O[C@H](CO)[C@@H](O)[C@H](O)[C@H]2O)oc(=O)c1 | -1 | 1 | -2
C=CC(C)(C)c1[nH]cnc1/C=C1\NC(=O)C(C(C)C)NC1=O (centres undefined) | 1 | 0 | 106*
Cc1nc(CSc2nc3[nH]ncc3c(=O)n2-c2ccccc2)cs1 | . | 0 | 6
O=C(CSc1nc2ccccc2[nH]1)Nc1cccc(Cl)c1 | -3 | -11 | 7
SMILES | PD-1 reversal | STK33 inh | NOMO-1 viab
Cc1ccc(C)c(C(Nc2ccccn2)c2cc(Cl)c3cccnc3c2O)c1 (centres undefined) | -10 | 3 | 113*
C[C@H]1CN([C@@H](C)CO)C(=O)c2cc(NC(=O)Nc3ccc(C(F)(F)F)cc3)ccc2O[C@H]1CN(C)C(=O)NC1CCCCC1 | -3 | 1 | 103*
COc1ccc(OCC(O)CNC(C)(C)C)cc1 (centres undefined) | 0 | . | 3
COc1c(O)cc2oc(-c3ccc(O)cc3)cc(=O)c2c1O | 2 | 15 | 12
Cc1nc(S(=O)(=O)NC[C@@H]2CCCN(Cc3ccc(OCCO)cc3)C2)cn1C | . | 0 | .
Cc1ccc(S(=O)(=O)Nc2ccc3c(c2)CC(=O)N([C@H](C)CO)C[C@@H](C)[C@@H](CN(C)Cc2ccc(-c4ccccc4)cc2)O3)cc1 | 0 | 5 | 11
CC#CC(=O)Nc1ccc2ncnc(Nc3cccc(Br)c3)c2c1 | -15 | 0 | 96*
Nc1c2c(nc3ccccc13)CCCC2 | . | -3 | 12
O=C(OCC1OC(Oc2ccc(O)cc2COC(=O)C2(O)C(O)CCC2(O)C(=O)O)C(O)C(O)C1O)c1ccccc1 (centres undefined) | 3 | 0 | -3
CC1CCc2c(sc3nnn(CC(=O)Nc4cc(Cl)ccc4Cl)c(=O)c23)C1 (centres undefined) | -1 | 0 | 24
CC(C)NC(=O)Nc1ccc2c(c1)CC(=O)N([C@@H](C)CO)C[C@H](C)[C@@H](CN(C)Cc1ccc(Cl)c(Cl)c1)O2 | 0 | 0 | -2
COc1ccc2c(c1OC)OC[C@@H](c1ccc(OC)c(OC)c1OC)C2 | . | -2 | 10
COc1ccc2c(c1)OCC(Cc1ccc(OC)c(OC(C)=O)c1)C2=O (centres undefined) | . | 3 | 108*
CCn1c(SCC(=O)Nc2ccc(Br)cc2Cl)nnc1-c1ccccc1 | 1 | -6 | -7
COc1ccc(-n2c(SCC(=O)NC3CCCCC3)nnc2-c2cccs2)cc1 | 0 | 1 | 1
CCOc1cc([N+](=O)[O-])ccc1NC(=O)CC1Sc2ccccc2NC1=O (centres undefined) | -4 | 0 | 110*
COc1cccc2cc(C(=O)CC3(O)C(=O)N(Cc4ccccc4)c4ccc(Br)cc43)c(=O)oc12 (centres undefined) | -6 | 3 | 127*
COc1ccc(CN(C)C[C@H]2Oc3c(NC(=O)Nc4ccc5c(c4)OCO5)cccc3C(=O)N([C@H](C)CO)C[C@@H]2C)cc1 | . | . | 35
O=C(CC1(O)C(=O)N(Cc2ccccc2)c2ccccc21)c1ccccc1[N+](=O)[O-] (centres undefined) | . | 1 | .
O=C(NCc1nc2ccccc2[nH]1)c1ccccc1 | . | 3 | .
CC1=N/C(=C\c2sccc2C)C(=O)O1 | 0 | -2 | ?
COc1ccc(NC(=O)Nc2cccc3c2O[C@@H](CN(C)Cc2ccc(Cl)c(Cl)c2)[C@@H](C)CN([C@H](C)CO)C3=O)cc1 | -3 | . | 97*

Screening results from PubChem BioAssay.
